PMC12820563, “FoxP3 forms a head-to-head dimer in vivo and stabilizes its multimerization on adjacent microsatellites”
Over roughly 16,000 sequences, “rpm ratio (pull-down/input)” has its median near 0.5; the highest 2% begin near 5.5. This is one part of a sample in which the highest values are shown more often than they occur.

Molecular target: T1, MBP-FoxP3dN (Mus musculus, UniProt Q99JB6 188-423)
T1 sequence: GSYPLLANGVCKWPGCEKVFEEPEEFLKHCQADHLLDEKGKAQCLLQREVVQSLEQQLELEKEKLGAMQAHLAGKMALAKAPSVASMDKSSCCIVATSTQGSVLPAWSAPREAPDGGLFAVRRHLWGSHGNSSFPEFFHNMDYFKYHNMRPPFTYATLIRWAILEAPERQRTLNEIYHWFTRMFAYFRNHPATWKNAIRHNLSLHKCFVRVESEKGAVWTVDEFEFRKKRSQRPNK
Assay: PD-seq (MBP pull-down with sequencing); 20 mM Tris-HCl pH 7.5, 100 mM NaCl, 1.5 mM MgCl2, 0.4 uM protein, 0.1 uM dsDNA library, 30 min, room temperature, amylose pull-down; high values mean tight binding
Conditions: protein: recombinant; tags: His6-MBP; chain copies: 2; dsDNA, one strand shown
Outline: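 A fragment of mouse FoxP3 or FoxP1 without its N-terminus, carrying a His6-MBP tag and produced in E. coli, was combined at 0.4 µM with a 0.1 µM degenerate double-stranded DNA library filled in with Klenow. The mixture sat for 30 min at room temperature in Tris pH 7.5 buffer containing NaCl and MgCl2. Protein–DNA complexes were captured on amylose resin, washed three times, and the DNA was freed with proteinase K, barcoded by PCR and sequenced on Illumina. Binding is expressed as reads-per-million enrichment of pull-down over input, with replicates pooled.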

| Sequence | binding signal |
| --- | --- |
| GATGATTGTTCTCCCAGCTGATGAATTCTCTGTATCGAGTAAACAAATTTTCCTAATCTTTCTGTTCAAGCGCCATCTAC | 0.441 RPM ratio (pull-down/input) |
| GATGATTGTTCTCCCAGCTGATGAATTGCATTTTTCGAGTAAACAAATTTTCCTAATCTTTCTGTTCAAGCGCCATCTAC | 3.02 RPM ratio (pull-down/input) |
| GATGATTGTTCTCCCAGCTGATGAATTGGTTTCCTCGAGTAAACAAATTTTCCTAATCTTTCTGTTCAAGCGCCATCTAC | 1.54 RPM ratio (pull-down/input) |
| GATGATTGTTCTCCCAGCTGATGAATTAGTTCTGTCGAGTAAACAAATTTTCCTAATCTTTCTGTTCAAGCGCCATCTAC | 0.398 RPM ratio (pull-down/input) |
| GATGATTGTTCTCCCAGCTGATGAATTGGGCAGCTCGAGTAAACAAATTTTCCTAATCTTTCTGTTCAAGCGCCATCTAC | 0.963 RPM ratio (pull-down/input) |
| GATGATTGTTCTCCCAGCTGATGAATTGGTAGCCTCGAGTAAACAAATTTTCCTAATCTTTCTGTTCAAGCGCCATCTAC | 0.924 RPM ratio (pull-down/input) |
| GATGATTGTTCTCCCAGCTGATGAATTGATCAAATCGAGTAAACAAATTTTCCTAATCTTTCTGTTCAAGCGCCATCTAC | 0.304 RPM ratio (pull-down/input) |
| GATGATTGTTCTCCCAGCTGATGAATTTGCGTCGTCGAGTAAACAAATTTTCCTAATCTTTCTGTTCAAGCGCCATCTAC | 2.28 RPM ratio (pull-down/input) |
| GATGATTGTTCTCCCAGCTGATGAATTCCTTTGGTCGAGTAAACAAATTTTCCTAATCTTTCTGTTCAAGCGCCATCTAC | 0.395 RPM ratio (pull-down/input) |
| GATGATTGTTCTCCCAGCTGATGAATTTGTGCGCTCGAGTAAACAAATTTTCCTAATCTTTCTGTTCAAGCGCCATCTAC | 1.87 RPM ratio (pull-down/input) |
| GATGATTGTTCTCCCAGCTGATGAATTCTATTAATCGAGTAAACAAATTTTCCTAATCTTTCTGTTCAAGCGCCATCTAC | 0.561 RPM ratio (pull-down/input) |
| GATGATTGTTCTCCCAGCTGATGAATTCTGCCATTCGAGTAAACAAATTTTCCTAATCTTTCTGTTCAAGCGCCATCTAC | 4.97 RPM ratio (pull-down/input) |
| GATGATTGTTCTCCCAGCTGATGAATTTGATTGTTCGAGTAAACAAATTTTCCTAATCTTTCTGTTCAAGCGCCATCTAC | 6.32 RPM ratio (pull-down/input) |
| GATGATTGTTCTCCCAGCTGATGAATTTTTATTCTCGAGTAAACAAATTTTCCTAATCTTTCTGTTCAAGCGCCATCTAC | 0.391 RPM ratio (pull-down/input) |
| GATGATTGTTCTCCCAGCTGATGAATTTTTTTGCTCGAGTAAACAAATTTTCCTAATCTTTCTGTTCAAGCGCCATCTAC | 0.366 RPM ratio (pull-down/input) |
| GATGATTGTTCTCCCAGCTGATGAATTTTTTTGATCGAGTAAACAAATTTTCCTAATCTTTCTGTTCAAGCGCCATCTAC | 0.23 RPM ratio (pull-down/input) |

| Sequence | binding signal |
| --- | --- |
| GATGATTGTTCTCCCAGCTGATGAATTTATGTTATCGAGTAAACAAATTTTCCTAATCTTTCTGTTCAAGCGCCATCTAC | 3.24 RPM ratio (pull-down/input) |
| GATGATTGTTCTCCCAGCTGATGAATTTTTGTTTTCGAGTAAACAAATTTTCCTAATCTTTCTGTTCAAGCGCCATCTAC | 2.51 RPM ratio (pull-down/input) |
| GATGATTGTTCTCCCAGCTGATGAATTGTGCATTTCGAGTAAACAAATTTTCCTAATCTTTCTGTTCAAGCGCCATCTAC | 7.44 RPM ratio (pull-down/input) |
| GATGATTGTTCTCCCAGCTGATGAATTTCTGCATTCGAGTAAACAAATTTTCCTAATCTTTCTGTTCAAGCGCCATCTAC | 6.35 RPM ratio (pull-down/input) |
| GATGATTGTTCTCCCAGCTGATGAATTTCGCAGCTCGAGTAAACAAATTTTCCTAATCTTTCTGTTCAAGCGCCATCTAC | 2.01 RPM ratio (pull-down/input) |
| GATGATTGTTCTCCCAGCTGATGAATTCTTCGCATCGAGTAAACAAATTTTCCTAATCTTTCTGTTCAAGCGCCATCTAC | 0.708 RPM ratio (pull-down/input) |
| GATGATTGTTCTCCCAGCTGATGAATTTGTGTGGTCGAGTAAACAAATTTTCCTAATCTTTCTGTTCAAGCGCCATCTAC | 5.5 RPM ratio (pull-down/input) |
| GATGATTGTTCTCCCAGCTGATGAATTGATTCAGTCGAGTAAACAAATTTTCCTAATCTTTCTGTTCAAGCGCCATCTAC | 0.28 RPM ratio (pull-down/input) |
| GATGATTGTTCTCCCAGCTGATGAATTATTTTATTCGAGTAAACAAATTTTCCTAATCTTTCTGTTCAAGCGCCATCTAC | 0.489 RPM ratio (pull-down/input) |
| GATGATTGTTCTCCCAGCTGATGAATTTCGCCTTTCGAGTAAACAAATTTTCCTAATCTTTCTGTTCAAGCGCCATCTAC | 5.39 RPM ratio (pull-down/input) |
| GATGATTGTTCTCCCAGCTGATGAATTTGCCTTGTCGAGTAAACAAATTTTCCTAATCTTTCTGTTCAAGCGCCATCTAC | 1.15 RPM ratio (pull-down/input) |
| GATGATTGTTCTCCCAGCTGATGAATTTGTATTGTCGAGTAAACAAATTTTCCTAATCTTTCTGTTCAAGCGCCATCTAC | 6.39 RPM ratio (pull-down/input) |
| GATGATTGTTCTCCCAGCTGATGAATTGTATGTATCGAGTAAACAAATTTTCCTAATCTTTCTGTTCAAGCGCCATCTAC | 4.55 RPM ratio (pull-down/input) |
| GATGATTGTTCTCCCAGCTGATGAATTCCTTAGCTCGAGTAAACAAATTTTCCTAATCTTTCTGTTCAAGCGCCATCTAC | 0.222 RPM ratio (pull-down/input) |
| GATGATTGTTCTCCCAGCTGATGAATTTTTGTGTTCGAGTAAACAAATTTTCCTAATCTTTCTGTTCAAGCGCCATCTAC | 1.04 RPM ratio (pull-down/input) |
